Screening results deposited in PubChem BioAssay by National Center for Advancing Translational Sciences (NCATS).
Hits are enriched below; roughly 2.4% of the tested compounds scored in any of these assays.
WRN inhibitor: qHTS for Inhibitors of WRN Helicase. Potency, µM (titrated, usually from 114 µM), for inactives: at the highest dose activity change, negative = inhibition, hits mostly inhibitors. AID 651768, 2012. WRN helicase unwinding, fluorescent forked duplex, kinetic. 360,000 tested, 0.46% active; note: potency is the fitted concentration of half-maximal effect; % is set by controls: 0 for no effect and ±100 for the full control effect; nearly all actives have a fitted effect of over 55% in size
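Screening of the MLSMR collection measured strand separation of a quenched forked DNA duplex (100 nM) by 20 nM WRN with 2 mM ATP, all final. Compounds were preincubated with enzyme 15 min at room temperature.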
POLB inh: qHTS Assay for Inhibitors of DNA Polymerase Beta; Potency, µM (top dose mostly 114 µM), inactives show at the top dose activity change, negative = inhibition, actives largely listed as inhibitors; P06746; Pol beta primer extension/strand displacement, fluorescence kinetic; 340,000 tested, 1.3% active; note: potency is the fitted concentration of half-maximal effect; % is set by controls: 0 for no effect and ±100 for the full control effect
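Kinetic readout of DNA synthesis with strand displacement by Pol beta. Compound and 10 nM enzyme sit 15 min at room temperature; 50 nM substrate starts the reaction, read immediately and at 10 min.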
FEN1 inh: qHTS Assay for the Inhibitors of Human Flap endonuclease 1 (FEN1); AID 588795, 2011; Potency, µM (series often up to 114 µM), without a hit: at the top dose activity change, negative = inhibition, most hits filed as inhibitors; P39748; Recombinant FEN1 flap cleavage, fluorescence, 15 min; 390,000 tested, 0.35% active; note: potency is the fitted concentration of half-maximal effect; % is set by controls: 0 for no effect and ±100 for the full control effect; nearly all actives have a fitted effect of over 65% in size
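In this screen, 50 nM flap DNA substrate was added to 10 nM FEN1 pretreated with compound for 15 min at room temperature; cleavage was followed with reads at 0 and 15 min, and Hill fitting gave concentration–response parameters.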
Pol eta inh-1: qHTS for Inhibitors of Polymerase Eta | DNA polymerase eta (Homo sapiens), Q9Y253 | recombinant Pol eta, fluorescent DNA replication assay | Potency, µM (doses to about 114 µM), for inactives: at the top dose activity change, negative = inhibition, usual class: inhibitors | 390,000 tested, 1.2% active | AID 588591, 2011; note: potency is the fitted concentration of half-maximal effect; % is set by controls: 0 for no effect and ±100 for the full control effect
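Pol eta (10 nM) was preincubated with compounds for 15 min at room temperature, after which fluorescent replication substrate (50 nM final) was added to start the reaction. Fluorescence was read kinetically at 0 and 10 min.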
Pol iota inh: qHTS for Inhibitors of Polymerase Iota; 390,000 tested, 1% active; Potency, µM (series often up to 115 µM), for the others: top-dose activity, negative = inhibition, most hits filed as inhibitors; Pol iota fluorescent replication assay, 10 min; DNA polymerase iota (Homo sapiens), Q9UNA4; note: potency is the fitted concentration of half-maximal effect
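Fluorescent replication assay read twice, at 0 min and 10 min after adding 50 nM (final) substrate. Enzyme (10 nM) and compounds were first incubated 15 min at room temperature; enzyme-free buffer wells were negative controls.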
Pol kappa inh-1: qHTS for Inhibitors of Polymerase Kappa | DNA polymerase kappa (Homo sapiens), Q9UBT6 | purified Pol kappa, fluorescent DNA synthesis assay, 10 min | Potency, µM (doses to about 107 µM), without a hit: at the highest dose activity, negative = inhibition, most hits filed as inhibitors | 400,000 tested, 0.53% active | AID 588579, 2011; note: potency is the fitted concentration of half-maximal effect; % is set by controls: 0 for no effect and ±100 for the full control effect
Target sequence (Q9UBT6 whole entry, looked up): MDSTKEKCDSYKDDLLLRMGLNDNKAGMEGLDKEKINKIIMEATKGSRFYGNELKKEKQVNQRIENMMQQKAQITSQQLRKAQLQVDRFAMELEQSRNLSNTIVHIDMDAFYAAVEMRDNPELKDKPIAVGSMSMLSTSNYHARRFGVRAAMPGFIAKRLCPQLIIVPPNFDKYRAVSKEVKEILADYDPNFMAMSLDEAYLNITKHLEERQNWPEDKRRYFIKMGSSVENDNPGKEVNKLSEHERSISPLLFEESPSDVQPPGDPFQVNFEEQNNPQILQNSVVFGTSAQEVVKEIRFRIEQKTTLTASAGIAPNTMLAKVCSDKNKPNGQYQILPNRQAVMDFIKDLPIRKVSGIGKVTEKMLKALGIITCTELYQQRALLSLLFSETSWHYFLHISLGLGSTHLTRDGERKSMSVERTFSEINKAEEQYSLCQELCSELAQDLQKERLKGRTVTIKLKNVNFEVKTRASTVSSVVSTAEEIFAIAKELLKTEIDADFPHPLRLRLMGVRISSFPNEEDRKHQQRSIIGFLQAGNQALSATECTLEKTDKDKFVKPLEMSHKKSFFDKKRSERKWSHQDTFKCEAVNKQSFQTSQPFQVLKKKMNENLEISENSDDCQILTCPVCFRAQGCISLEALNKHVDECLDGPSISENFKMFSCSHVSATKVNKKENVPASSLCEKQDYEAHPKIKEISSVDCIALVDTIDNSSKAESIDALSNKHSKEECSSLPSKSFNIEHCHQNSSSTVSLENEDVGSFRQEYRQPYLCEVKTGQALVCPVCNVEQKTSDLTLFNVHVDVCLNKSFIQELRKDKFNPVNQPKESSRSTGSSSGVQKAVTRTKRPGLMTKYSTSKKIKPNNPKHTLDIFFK
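Kinetic fluorescence readout at 0 and 10 min followed reaction start with substrate at 50 nM final. Beforehand, enzyme (10 nM Pol kappa) stood 15 min with compound at room temperature; buffer-only wells were negative controls.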
GALK confirm: Confirmation Assay for Inhibitors of Human Galactokinase (GALK); 150 tested, 70% active; AID 2015, 2009; Potency, µM (top dose mostly 115 µM), inactives show at the top dose activity, negative = inhibition, most hits filed as inhibitors; purified GALK, Kinase-Glo ATP depletion luminescence; shares compounds with Pol eta inh-1
GALK redox cs: Confirmatory Assay for Inhibitors of Human Galactokinase (GALK): Phenol-HRP redox assay counterscreen | 150 tested, 40% active | shares compounds with Pol eta inh-1 | Phenol red-HRP H2O2 redox cycling, absorbance 600 nm | Potency, µM (doses to about 115 µM), inactives show at the highest dose activity change, negative = H2O2 signal, usual class: inhibitors
HEK293 tox: Secondary Assay for Inhibitors of Human Galactokinase (GALK): HEK-293 Cell Viability Assay. shares compounds with Pol eta inh-1. HEK-293 viability, ATP luminescence (CellTiter-Glo), 24/48 h. Potency, µM (series often up to 46.1 µM), for inactives: at the top dose activity change, negative = cytotoxicity, most hits filed as inhibitors. 170 tested, 10% active; note: potency is the fitted concentration of half-maximal effect; % is set by controls: 0 for no effect and ±100 for the full control effect
Pol kappa inh-2: qHTS for Inhibitors of Polymerase Kappa: Confirmatory Assay for Cherry-picked Compounds. shares compounds with Pol eta inh-1. purified Pol-kappa, fluorescent strand-displacement substrate. Potency, µM, usual class: inhibitors. 920 tested, 76% active; note: potency is the fitted concentration of half-maximal effect
Pol eta inh-2: qHTS for Inhibitors of Polymerase Eta: Confirmatory Assay for Cherry-picked Compounds; shares compounds with Pol eta inh-1; Pol eta primer extension, TAMRA/BHQ fluorescence, 10 min; Potency, µM, most hits filed as inhibitors; 2,600 tested, 64% active; note: potency is the fitted concentration of half-maximal effect
Numbers without * were called inactive; ? = inconclusive; . = not tested or not shown; [ ] = dose if it differs, or a comment. Calls come from the whole dose curve; as a rule, active = well fitted curve in the direction sought with a large enough effect; inconclusive = small, poorly fitted or top-dose-only effect, or another doubt; inactive = no such curve, though single readings can be large; an effect the other way counts as inactive or inconclusive.

SMILES	WRN inhibitor	POLB inh	FEN1 inh	Pol eta inh-1	Pol iota inh	Pol kappa inh-1	Pol eta inh-2	others
O=C1C(=O)N(C2CCN(C(=O)c3ccccc3F)CC2)CCN1Cc1ccc(F)cc1	.	-25%	3%	-21%	10%	-7%	.
COc1cc(/C=C2/C(=N)N3C(=NC2=O)SN=C3S(=O)(=O)C(C)C)ccc1OS(=O)(=O)c1ccccc1	.	?	.	.	.	.	.	GALK confirm=?;GALK redox cs=3%;HEK293 tox=0%
Cc1ccc(OCc2ccc(C(=O)O)o2)cc1C	3%	29%	16%	5%	-22%	-7%	.
CCOC(=O)C1=C(O)/C(=C\c2ccc(CNC(=O)C(=O)Nc3ccccc3)o2)N=C1C	?	8.9µM*	-17%	10µM*	18µM*	?	48*	Pol kappa inh-2=53*
O=C(O)Cc1sc(N/N=C\c2ccccc2)nc1-c1ccccc1	-16%[11.6 µM]	-24%	-17%	40µM*	?	-44%	48*	Pol kappa inh-2=27*
C1NNCC12CNNC2	.	.	15%	.	18%	-3%	.
Cc1cc(=O)oc2c(CN3CC(C)OC(C)C3)c(O)c(Cl)cc12 (stereo not drawn)	?	14µM*	-16%	20µM*	35µM*	?	?	Pol kappa inh-2=?
COc1ccc(C(CC(=O)N2CCOCC2)c2c(OC)cc(OC)c3c(-c4ccccc4)cc(=O)oc23)cc1 (stereo not drawn)	-12%[11.6 µM]	35µM*	-17%	40µM*	71µM*	?	?
Cc1cc(C(=O)N/N=C/c2cc(Br)c(Br)o2)n[nH]1	?	45µM*	8%	18µM*	14µM*	79µM*	60*	Pol kappa inh-2=47*
CC[C@H](C)[C@H](NC(=O)[C@H](CC(C)C)NC(=O)[C@@H](N)CO)C(=O)NCC(=O)N[C@@H](CCCCN)C(=O)N[C@H](C(=O)O)C(C)C	.	.	.	.	.	14%[60.1 µM]	.
C[N+]1(C)CC[C@@H](OC(=O)[C@@](O)(c2ccccc2)C2CCCC2)C1	.	.	.	.	.	-5%[12 µM]	.
NC(=O)NC(=O)COC(=O)c1ccc(OC(F)(F)F)cc1	-3%	31%	21%	0%	3%	-6%	.
c1cnc2c(c1)ccc1cccnc12	-6%	10%[57.1 µM]	?	1%[57.1 µM]	-6%[58.9 µM]	-5%[60.1 µM]	.
Cc1ccc(CNC(=O)c2ccc3c(=O)[nH]c4c(C(=O)NCC5CCCO5)sc(=S)n4c3c2)cc1 (stereo not drawn)	-13%	-2%	?	-24%	24%	-15%	.
CCOC(=O)c1sc(N=NC2=C(O)CCCC2=O)c(C(=O)OCC)c1C	?	8.9µM*	?	79µM*	?	?	67*
Cc1ccc(Cc2nc3ccccc3nc2SCC(=O)NCc2ccccc2Cl)cc1	.	13%	12%	-14%	9%	0%[60.1 µM]	.
CC(=O)Nc1ccc2nc3c(=O)n(C)c(=O)n(C)c3nc2c1	10µM*	?	?	35µM*	10µM*	?	85*
O=C(c1coc(=O)c(Br)c1)N1CCCc2ccccc21	?	25µM*	?	11µM*	16µM*	32µM*	38*	Pol kappa inh-2=42*
O=C(Nc1ccc(Cl)cc1C(=O)O)c1ccc2c(c1)C(=O)N(Cc1ccco1)C2=O	-30%[57.1 µM]	?	?	79µM*	35µM*	?	?
Cc1cc(CNC(=O)c2cccc3c2C(=O)c2ccc(-c4ccc(F)cc4OCc4ccccc4)cc2S3(=O)=O)c(C(F)(F)F)o1	-12%[11.6 µM]	.	?	20µM*	40µM*	79µM*	54*
ICC[n+]1csc2ccccc21	.	.	18%	.	13%	5%	.
COc1cccc(C2C3=C(N=c4s/c(=C\c5ccc(O)cc5)c(=O)n42)c2ccccc2CC3)c1OC (stereo not drawn)	1%	6%	-1%	-15%	4%	-8%	.
O=C(N/N=C/c1ccc(O)c(O)c1)c1ccc(-n2cnnn2)cc1	2%[11.6 µM]	.	-24%	22µM*	45µM*	79µM*	?
Cc1cc(C)nc(Nc2nc3ccccc3o2)n1	6%	16%	0%	2%	19%	-6%	.
O=C(O)CNC(=O)CC1S/C(=N/N=C2/NC(=O)CS2)NC1=O (stereo not drawn)	-11%[57.1 µM]	-2%	-2%	45µM*	?	-26%	.	Pol kappa inh-2=?
CCc1ccccc1NC(=O)C1CCC(CNS(=O)(=O)c2ccc3c(c2)CC(C)N3C(C)=O)CC1 (stereo not drawn)	.	5%	0%	-11%	5%	9%	.
CCOC(=O)c1ccc(NC(=O)c2c(-c3c(F)cccc3Cl)noc2C)cc1	.	1%	-9%	-22%	-11%	-11%	.
CN1CCN(c2ncc3nc(-c4cccc(C#N)c4)c(=O)n(Cc4ccc(F)cc4)c3n2)CC1	.	.	.	.	.	-1%[60.1 µM]	.
COC1=C(N)C(=O)c2nc(-c3nc(C(=O)O)c(C)c(-c4ccc(OC)c(OC)c4O)c3N)ccc2C1=O	?	10µM*	4µM*	3.5µM*	0.89µM*	50µM*	.	GALK confirm=?;GALK redox cs=0.94µM*;HEK293 tox=0.013µM*
